# Results taken from PubChem BioAssay (NCATS).
# Where “and” joins values, the source holds several entries; their conditions need not be identical. Identical values can stand only once. Inconclusive results are not listed. Some structures have more than one record in an assay (separate samples or runs), and their calls can disagree. Calls of active or inactive are those of the source. Unless noted, calls follow the shape of the dose curve; as a rule, active = well fitted curve in the direction sought with a large enough effect; inconclusive = small, poorly fitted or top-dose-only effect, or another doubt; inactive = no such curve, though single readings can be large; an effect the other way counts as inactive or inconclusive.
# Tests used:
# [1] = Primary qHTS for inhibitors of nuclear receptor binding SET domain protein 2 (NSD2) in an RCH-ACV wild type WT cells (2C) (AID 1645877); also: nearly all actives have a fitted effect of over 70% in size; also: potency is read from the fitted curve at half-maximal effect
# [2] = molecular target: Rap guanine nucleotide exchange factor 3 (Homo sapiens) (UniProt O95398); assay: Confirmatory qHTS for antagonist of cAMP-regulated guanine nucleotide exchange factor 3 (EPAC1) (AID 1645880); also: nearly all actives have a fitted effect of over 55% in size; also: potency is read from the fitted curve at half-maximal effect
# In short: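 Released BODIPY-GDP fluoresces less than Rap1-bound BODIPY-GDP; the signal is followed at 480/540 nm at 5-min intervals over 30 min, after 5 min at room temperature. Reactions contain 100 nM EPAC1, 250 nM RAP1B-BODIPY-GDP and 50 uM GDP; results are normalized to ATA and DMSO.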
# [3] = molecular target: Rap guanine nucleotide exchange factor 3 (Homo sapiens) (UniProt O95398); assay: Confirmatory qHTS for agonist of cAMP-regulated guanine nucleotide exchange factor 3 (EPAC1) (AID 1645881);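 also: EPAC1 catalysed release of BODIPY-GDP from Rap1B seen as fluorescence loss; 100% = effect of cAMP agonist control; nearly all actives have a fitted effect of over 75% in size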
# [4] = molecular target: Rap guanine nucleotide exchange factor 4 (Homo sapiens) (UniProt Q8WZA2); assay: Confirmatory qHTS for agonist of cAMP-regulated guanine nucleotide exchange factor 4 (EPAC2) (AID 1645884);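 also: nucleotide exchange releases bodipy-GDP from Rap1 and this lowers its fluorescence; % is scaled to controls: 0 for no effect and ±100 for the full control effect; nearly all actives have a fitted effect of over 65% in size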
# [5] = molecular target: Rap guanine nucleotide exchange factor 4 (Homo sapiens) (UniProt Q8WZA2); assay: Confirmatory qHTS for antagonist of cAMP-regulated guanine nucleotide exchange factor 4 (EPAC2) (AID 1645885); also: nearly all actives have a fitted effect of over 25% in size; also: potency is read from the fitted curve at half-maximal effect; as to activity change, negative = inhibition: % is scaled to controls: 0 for no effect and ±100 for the full control effect
# [6] = molecular target: Rap guanine nucleotide exchange factor 3 (Homo sapiens) (UniProt O95398); assay: Counterscreen qHTS for antagonist of cAMP-regulated guanine nucleotide exchange factor 3 (EPAC1) (AID 1645888); also: % of control where 0% means no effect
# In short: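 Rap1B-BODIPY-GDP 250 nM + GDP 50 uM; cpds 7-pt, final 9.74 nM–152 uM (activator mode) or from 7.32 nM upwards (inhibitor mode); RT; FI 480/540 nm at 5 and 30 min, then ± cAMP, reread.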
# [7] = molecular target: Catechol O-methyltransferase (Homo sapiens) (UniProt P21964); assay: Confirmatory Screen for Target Class Profiling of Small Molecule Inhibitors of Methyltransferases (AID 1745852; calls by dose curve; also: potency is read from the fitted curve at half-maximal effect; as to activity change, negative = inhibition: % is scaled to controls: 0 for no effect and ±100 for the full control effect); conditions: MTase-Glo luminescence, SAH detection, recombinant enzyme; measured here: COMT max response; stronger effect = lower value
# [8] = molecular target: Guanidinoacetate N-methyltransferase (Homo sapiens) (UniProt Q14353); assay: as above; conditions: MTase-Glo luminescence, SAH detection, recombinant enzyme
# [9] = molecular target: Nicotinamide N-methyltransferase (Homo sapiens) (UniProt P40261); assay: as above; conditions: MTase-Glo luminescence, SAH detection, recombinant enzyme; measured here: NNMT max response; stronger effect = lower value
# [10] = molecular target: Phenylethanolamine N-methyltransferase (Homo sapiens) (UniProt P11086); assay: as above; conditions: MTase-Glo luminescence, SAH detection, recombinant enzyme; measured here: PNMT max response; stronger effect = lower value
# Phenylethanolamine N-methyltransferase (Homo sapiens), sequence (P11086 whole entry, looked up): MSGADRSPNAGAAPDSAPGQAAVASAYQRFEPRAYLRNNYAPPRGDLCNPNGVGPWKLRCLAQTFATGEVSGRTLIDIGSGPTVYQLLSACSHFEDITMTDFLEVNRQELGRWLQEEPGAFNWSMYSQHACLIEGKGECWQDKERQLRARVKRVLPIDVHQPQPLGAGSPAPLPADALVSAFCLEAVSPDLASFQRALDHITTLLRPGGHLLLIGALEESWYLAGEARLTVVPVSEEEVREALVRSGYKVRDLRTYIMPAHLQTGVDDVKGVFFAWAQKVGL
# Rap guanine nucleotide exchange factor 3 (Homo sapiens), sequence (O95398 whole entry, looked up): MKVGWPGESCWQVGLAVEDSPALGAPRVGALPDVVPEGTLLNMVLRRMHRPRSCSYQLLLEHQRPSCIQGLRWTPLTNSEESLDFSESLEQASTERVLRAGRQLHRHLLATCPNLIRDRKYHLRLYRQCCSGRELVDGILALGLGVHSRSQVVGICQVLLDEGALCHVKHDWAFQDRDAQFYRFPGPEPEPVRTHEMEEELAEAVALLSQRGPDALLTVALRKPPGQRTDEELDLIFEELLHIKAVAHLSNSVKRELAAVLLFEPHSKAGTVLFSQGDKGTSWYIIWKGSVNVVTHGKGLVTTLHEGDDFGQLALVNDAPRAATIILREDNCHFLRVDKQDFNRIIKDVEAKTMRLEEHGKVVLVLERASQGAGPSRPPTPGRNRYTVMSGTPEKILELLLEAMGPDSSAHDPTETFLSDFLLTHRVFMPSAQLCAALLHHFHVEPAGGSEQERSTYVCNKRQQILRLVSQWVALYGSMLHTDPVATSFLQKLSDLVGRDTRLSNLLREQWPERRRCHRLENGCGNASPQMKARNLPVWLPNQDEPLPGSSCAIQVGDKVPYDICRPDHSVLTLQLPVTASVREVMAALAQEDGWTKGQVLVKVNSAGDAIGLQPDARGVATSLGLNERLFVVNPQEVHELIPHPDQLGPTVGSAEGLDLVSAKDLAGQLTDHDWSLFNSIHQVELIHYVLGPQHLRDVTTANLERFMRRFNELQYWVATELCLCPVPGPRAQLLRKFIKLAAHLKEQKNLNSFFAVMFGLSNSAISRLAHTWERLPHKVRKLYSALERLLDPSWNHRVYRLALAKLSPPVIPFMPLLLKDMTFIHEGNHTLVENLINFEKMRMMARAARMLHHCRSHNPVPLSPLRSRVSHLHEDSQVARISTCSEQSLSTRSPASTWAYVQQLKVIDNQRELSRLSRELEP
# Rap guanine nucleotide exchange factor 4 (Homo sapiens), sequence (Q8WZA2 whole entry, looked up): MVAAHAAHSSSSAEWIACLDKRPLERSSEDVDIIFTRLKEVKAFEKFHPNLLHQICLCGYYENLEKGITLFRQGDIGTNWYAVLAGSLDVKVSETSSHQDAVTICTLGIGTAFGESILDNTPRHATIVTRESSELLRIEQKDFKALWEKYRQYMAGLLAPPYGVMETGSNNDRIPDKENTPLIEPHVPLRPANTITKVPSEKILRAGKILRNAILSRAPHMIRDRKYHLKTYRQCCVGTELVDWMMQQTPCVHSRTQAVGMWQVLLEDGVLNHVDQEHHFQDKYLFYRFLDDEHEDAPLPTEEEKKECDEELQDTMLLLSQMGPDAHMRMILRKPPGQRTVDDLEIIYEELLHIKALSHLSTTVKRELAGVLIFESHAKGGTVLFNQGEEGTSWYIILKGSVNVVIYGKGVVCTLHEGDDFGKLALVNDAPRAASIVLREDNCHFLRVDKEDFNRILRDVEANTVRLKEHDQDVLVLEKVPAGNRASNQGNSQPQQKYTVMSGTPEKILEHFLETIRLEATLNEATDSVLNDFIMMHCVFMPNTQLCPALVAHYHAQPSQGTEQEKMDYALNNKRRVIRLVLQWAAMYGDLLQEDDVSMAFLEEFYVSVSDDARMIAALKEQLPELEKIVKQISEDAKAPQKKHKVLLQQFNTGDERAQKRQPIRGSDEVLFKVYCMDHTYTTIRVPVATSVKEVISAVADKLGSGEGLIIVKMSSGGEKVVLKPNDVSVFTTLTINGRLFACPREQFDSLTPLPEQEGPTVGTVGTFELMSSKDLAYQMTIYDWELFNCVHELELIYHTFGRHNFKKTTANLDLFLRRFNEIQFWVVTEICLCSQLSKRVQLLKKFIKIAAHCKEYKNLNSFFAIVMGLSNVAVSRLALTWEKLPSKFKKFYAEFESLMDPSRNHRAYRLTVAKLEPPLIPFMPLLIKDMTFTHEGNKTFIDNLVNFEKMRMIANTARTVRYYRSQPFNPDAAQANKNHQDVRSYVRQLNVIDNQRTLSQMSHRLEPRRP
# Nicotinamide N-methyltransferase (Homo sapiens), sequence (P40261 whole entry, looked up): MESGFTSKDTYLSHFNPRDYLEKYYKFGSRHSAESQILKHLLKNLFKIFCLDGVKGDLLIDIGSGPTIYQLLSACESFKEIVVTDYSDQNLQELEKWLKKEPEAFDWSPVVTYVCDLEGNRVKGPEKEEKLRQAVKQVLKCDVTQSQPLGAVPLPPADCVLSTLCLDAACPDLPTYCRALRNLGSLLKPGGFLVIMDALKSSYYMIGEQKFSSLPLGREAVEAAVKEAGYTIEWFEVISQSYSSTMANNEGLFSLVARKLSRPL
# Catechol O-methyltransferase (Homo sapiens), sequence (P21964 whole entry, looked up): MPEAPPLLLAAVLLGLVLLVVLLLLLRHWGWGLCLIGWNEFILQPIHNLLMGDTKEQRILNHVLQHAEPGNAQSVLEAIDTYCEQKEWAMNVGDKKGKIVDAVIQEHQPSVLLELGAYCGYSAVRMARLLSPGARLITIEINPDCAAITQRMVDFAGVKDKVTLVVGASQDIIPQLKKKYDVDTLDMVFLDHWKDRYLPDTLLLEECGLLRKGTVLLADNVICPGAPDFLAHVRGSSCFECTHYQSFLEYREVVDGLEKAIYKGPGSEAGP
smiles,measurement,setting,value
O=c1cc[nH]c(=O)[nH]1,Potency,[1],inactive
Cn1cc[nH]c1=S,Potency,[1],inactive
CC1(C)[C@@H]2CC[C@@]1(C)C(=O)C2,Potency,[1],inactive
O=C(O)[C@@H]1CSCN1,Potency,[1],inactive
CC(=O)NC(Cc1ccccc1)C(=O)O (stereo not drawn),Potency,[1],inactive
CN1CCOC(c2ccccc2)c2ccccc2C1 (stereo not drawn),Potency,[1],inactive
O=S(=O)(O)c1cc(I)c(O)c2ncccc12,Potency,[1],inactive
COc1ccc2cc1Oc1ccc(cc1)C[C@H]1c3c(cc4c(c3Oc3cc5c(cc3OC)CCN(C)[C@@H]5C2)OCO4)CCN1C,Potency,[1],9.44 µM (active) and 9.16 µM (active)
NCC(=O)CCC(=O)O,Potency,[1],inactive
CC(C)C(=O)c1c(C(C)C)nn2ccccc12,Potency,[1],inactive
O=c1[nH]cnc2c1ncn2[C@@H]1O[C@H](CO)[C@@H](O)[C@H]1O,Potency,[1],inactive
O=c1cc(CO)occ1O,Potency,[1],inactive
CCOC(=O)[C@H](CCc1ccccc1)N[C@@H](C)C(=O)N1C(=O)N(C)C[C@H]1C(=O)O,Potency,[1],inactive
Cc1cccc(C)c1NC(=O)CN(CC(=O)O)CC(=O)O,Potency,[1],inactive
CN(C)CCOC(C)(c1ccccc1)c1ccccn1 (stereo not drawn),Potency,[1],inactive
CCCc1c(OCCCCc2nn[nH]n2)ccc(C(C)=O)c1O,Potency,[2],55.9 µM (active) and inactive
same,Potency,[3],inactive
same,Potency,[4],inactive
same,Potency,[5],15.6 µM (active)
same,"activity change, negative = inhibition",[5],-26.3% [at 12.7 µM] (inactive)
same,outcome,[6],inactive
C[C@]12CC[C@@H]3c4ccc(O)cc4CC[C@H]3[C@@H]1CCC2=O,activity,[7],-21.5%
same,"activity change, negative = inhibition",[8]; at 57.3 µM (top of the series),-1.67%
same,activity,[9],-55.7%
same,activity,[10],-0.307%
NC(N)=NCCC[C@H](N)C(=O)O,activity,[7],6.47%
same,"activity change, negative = inhibition",[8]; at 57.3 µM (top of the series),-1.16%
same,activity,[9],-0.737%
same,activity,[10],6.66%
COc1ccc2[nH]c(S(=O)Cc3ncc(C)c(OC)c3C)nc2n1 (stereo not drawn),Potency,[1],inactive
O=C1Nc2ccc(Cl)cc2[C@@](C#CC2CC2)(C(F)(F)F)O1,Potency,[1],20.9 µM (active) and 26.3 µM (active)
same,Potency,[2],inactive
same,Potency,[3],inactive
same,Potency,[5],44.1 µM (active)
same,activity,[7],-1.93%
same,"activity change, negative = inhibition",[8]; at 57.3 µM (top of the series),0%
same,activity,[9],-43%
same,activity,[10],-2.33%
CC[N+](CC)(CC)CCOc1ccc(/C=C/c2ccccc2)cc1,Potency,[1],1.88 µM (active)
Cc1ccc2nc(N)[nH]c(=O)c2c1Sc1ccncc1,Potency,[1],2.05 µM (active)
same,activity,[7],-5.5%
same,"activity change, negative = inhibition",[8]; at 57.3 µM (top of the series),2.89%
same,activity,[9],1.11%
same,activity,[10],1.12%
CN1CCN(C2Cc3ccccc3Sc3ccc(Cl)cc32)CC1 (stereo not drawn),activity,[7],14.6%
same,"activity change, negative = inhibition",[8]; at 57.3 µM (top of the series),8.35%
same,activity,[9],-22.8%
same,activity,[10],8.62%
Cc1cc(N)c2ccccc2[n+]1CCCCCCCCCC[n+]1c(C)cc(N)c2ccccc21,Potency,[1],3.25 µM (active)
same,activity,[7],2.05%
same,"activity change, negative = inhibition",[8]; at 57.3 µM (top of the series),-0.381%
same,activity,[9],-23.8%
same,activity,[10],3.98%
COc1cc(C)c(Cc2cnc(N)nc2N)cc1OC,Potency,[1],inactive
Nc1ccc(S(=O)(=O)NC(=O)c2ccccc2)cc1,Potency,[1],inactive
Cc1cc(C(C#N)c2ccc(Cl)cc2)c(Cl)cc1NC(=O)c1cc(I)cc(I)c1O (stereo not drawn),activity,[7],-21.3%
same,Potency,[8],30.4 µM (active)
same,activity,[9],-81.7%
same,activity,[10],-74.7%
COc1ccc(Cl)cc1C(=O)NCCc1ccc(S(=O)(=O)NC(=O)NC2CCCCC2)cc1,activity,[7],-8.62%
same,"activity change, negative = inhibition",[8]; at 57.3 µM (top of the series),-1.47%
same,activity,[9],-22.1%
same,activity,[10],-3.2%
Cc1c(Cl)cccc1Nc1ccccc1C(=O)O,Potency,[3],inactive
same,Potency,[4],inactive
same,Potency,[5],44.1 µM (active)
Cc1c(O)cccc1C(=O)N[C@@H](CSc1ccccc1)[C@H](O)CN1C[C@H]2CCCC[C@H]2C[C@H]1C(=O)NC(C)(C)C,Potency,[1],16.8 µM (active)
CC(O)CN(CCN(CC(C)O)CC(C)O)CC(C)O (stereo not drawn),Potency,[1],inactive
Cc1cc2nc3c(=O)[nH]c(=O)nc-3n(C[C@H](O)[C@H](O)[C@H](O)CO)c2cc1C,Potency,[1],inactive
same,Potency,[2],inactive
same,Potency,[5],inactive
CCN(CC)CCNC(=O)c1cc(Cl)c(N)cc1OC,Potency,[1],inactive
CCN(CC)C(C)CN1c2ccccc2Sc2ccccc21 (stereo not drawn),Potency,[1],inactive
same,Potency,[3],inactive
same,Potency,[4],inactive
same,Potency,[5],55.5 µM (active)
CNC(=O)Oc1ccc2c(c1)[C@]1(C)CCN(C)[C@@H]1N2C,Potency,[1],inactive
same,Potency,[2],inactive
same,Potency,[3],inactive
same,Potency,[4],inactive
same,Potency,[5],inactive
CNCCC(Oc1ccc(C(F)(F)F)cc1)c1ccccc1 (stereo not drawn),Potency,[1],23.7 µM (active)
CC1(C)Oc2ccc(C#N)cc2[C@@H](N2CCCC2=O)[C@@H]1O,Potency,[2],inactive
same,Potency,[3],inactive
same,Potency,[4],inactive
same,Potency,[5],inactive
C[C@H]1O[C@@H](n2cc(F)c(=O)[nH]c2=O)[C@H](O)[C@@H]1O,Potency,[1],20.9 µM (active)
CCN(CC)CCCC(C)Nc1c2ccc(Cl)cc2nc2ccc(OC)cc12 (stereo not drawn),Potency,[1],5.25 µM (active)
same,Potency,[2],inactive
same,Potency,[3],inactive
same,Potency,[5],inactive
same,activity,[7],-1.98% and -3.74%
same,"activity change, negative = inhibition",[8]; at 29.8 µM (top of the series),-0.149%
same,"activity change, negative = inhibition",[8]; at 57.3 µM (top of the series),2.96%
same,activity,[9],-11.3% and -15.1%
same,activity,[10],3.56% and -4.16%
CC(C)(O)c1ccccc1CC[C@@H](SCC1(CC(=O)O)CC1)c1cccc(/C=C/c2ccc3ccc(Cl)cc3n2)c1,Potency,[1],inactive
same,Potency,[2],25 µM (active)
same,Potency,[3],inactive
same,Potency,[4],inactive
same,activity,[7],-3.13%
same,"activity change, negative = inhibition",[8]; at 57.3 µM (top of the series),-3.41%
same,activity,[9],-24.6%
same,activity,[10],-2.75%
CC1(C)OC(=O)NC1=O,Potency,[1],inactive
CN(C)CC[C@@H](c1ccc(Cl)cc1)c1ccccn1,Potency,[1],inactive
same,activity,[7],-1.71%
same,"activity change, negative = inhibition",[8]; at 57.3 µM (top of the series),2.46%
same,activity,[9],-7.31%
same,activity,[10],-1.72%
c1ccc(CN(CC2=NCCN2)c2ccccc2)cc1,Potency,[1],inactive
CC(C)(C)[C@]1(O)CCN2C[C@H]3c4ccccc4CCc4cccc(c43)[C@@H]2C1,activity,[7],-2.14%
same,"activity change, negative = inhibition",[8]; at 57.3 µM (top of the series),6.2%
same,activity,[9],-19.3%
same,activity,[10],-4.4%
COCCOC(=O)C1=C(C)NC(C)=C(C(=O)OC/C=C/c2ccccc2)C1c1cccc([N+](=O)[O-])c1 (stereo not drawn),Potency,[1],21.1 µM (active)
same,Potency,[3],inactive
same,Potency,[4],inactive
CCCn1cnc2c1c(=O)n(CCCCC(C)=O)c(=O)n2C,Potency,[1],inactive
OCCN1CCN(CCCN2c3ccccc3Sc3ccc(Cl)cc32)CC1,Potency,[1],9.44 µM (active)
same,Potency,[2],inactive
same,Potency,[3],inactive
NC(=O)NC(=O)Cc1ccccc1,Potency,[1],inactive
